Records with an inconclusive call do not appear. Activity calls are given as the source filed them. Unless noted, the call rests on the fitted dose curve; in most records, active means well fitted curve in the direction sought with a large enough effect; inconclusive means small, poorly fitted or top-dose-only effect, or another doubt; inactive means no such curve, though single readings can be large; an effect the other way counts as inactive or inconclusive.
Legend:
[1] = P-glycoprotein substrates identified in KB-3-1 adenocarcinoma cell line, qHTS therapeutic library screen (AID 1346986); further: nearly all actives have a fitted effect of over 60% in size;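 further: potency means the concentration at half of the fitted maximal effect; potency is for cytotoxicity meaning loss of cell viability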
Summary of the method: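 KB-3-1 parental and colchicine-selected P-gp-overexpressing KB-8-5-11 cells (colchicine omitted during assay), 500 cells/well, dosed in dose-response for 72 h at 37 °C; CellTiter-Glo luminescence. Cytotoxic: curve class -1.1 to -2.4, max response >50%, AC50 < 10 uM.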

[2] = P-glycoprotein substrates identified in KB-8-5-11 adenocarcinoma cell line, qHTS therapeutic library screen (AID 1346987); further: nearly all actives have a fitted effect of over 65% in size; further: potency means the concentration at half of the fitted maximal effect
Summary of the method: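 Steps: plate 500 KB-8-5-11 cells/well in DMEM + 10% FCS (colchicine removed); pin compounds in dose-response; incubate 72 h, 37 degree C, 5% CO2; add CellTiter-Glo, 5 min; read luminescence.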

[3] = qHTS to identify inhibitors of the type 1 interferon - major histocompatibility complex class I in skeletal muscle: primary screen against the NCATS Mechanism Interrogation Plate v5.0 (MIPE) Libary (AID 1347411);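 further: plate controls were vehicle for no effect and reference inhibitor for full effect; nearly all actives have a fitted effect of over 65% in size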
Summary of the method: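 Luminescence from HiBiT-tagged endogenous HLA-B*08:01 served as the MHC class I read-out. CRISPR-engineered C25cl48 human myoblasts received 4.0 ng/ml IFN-beta plus compound for 24 hrs, with an 11-point, 1:3 series topping at 46 uM final.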

[4] = Primary qHTS for inhibitors of nuclear receptor binding SET domain protein 2 (NSD2) in an isogenic RCH-ACV NSD2 p.E1099K mutant (9B) (AID 1645876); further: nearly all actives have a fitted effect of over 70% in size; further: potency means the concentration at half of the fitted maximal effect
[5] = Primary qHTS for inhibitors of nuclear receptor binding SET domain protein 2 (NSD2) in an RCH-ACV wild type WT cells (2C) (AID 1645877); further: nearly all actives have a fitted effect of over 70% in size; further: potency means the concentration at half of the fitted maximal effect
[6] = target: Glutathione peroxidase 1 (Homo sapiens) (UniProt P07203); test: Primary qHTS Assay for Inhibitors of Recombinant Selenoprotein Glutathione Peroxidase 1 (GPX1) (AID 1845191); further: nearly all actives have a fitted effect of over 65% in size; further: potency means the concentration at half of the fitted maximal effect
Chain of Glutathione peroxidase 1 (Homo sapiens) (P07203 whole entry, looked up): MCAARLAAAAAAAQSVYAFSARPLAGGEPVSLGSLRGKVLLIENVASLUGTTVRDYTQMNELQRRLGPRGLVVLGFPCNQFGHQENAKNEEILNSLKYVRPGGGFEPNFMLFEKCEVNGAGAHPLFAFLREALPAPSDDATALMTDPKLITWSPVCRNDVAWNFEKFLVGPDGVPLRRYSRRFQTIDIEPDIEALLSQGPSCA
Summary of the method: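 GR-coupled assay: compounds preincubated 30 min at room temperature with GPX1, then reaction started with CHP; final 10 nM GPX1, 1 mM GSH, 0.5 mM CHP, 0.5 mM NADPH, 100 nM GR, 0.01% BSA, pH 7.5 Tris buffer. NADPH fluorescence (340/450 nm) read at 0 and 15 min.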

[7] = target: Phospholipid hydroperoxide glutathione peroxidase GPX4 (Homo sapiens) (UniProt P36969); test: Primary qHTS Assay for Inhibitors of Recombinant Selenoprotein Glutathione Peroxidase 4 (GPX4) (AID 1845192); conditions: outcome: dose series up to 50 µM unless noted; further: on the % scale 0 is the no-effect control and ±100 the full control effect; nearly all actives have a fitted effect of over 65% in size
Chain of Phospholipid hydroperoxide glutathione peroxidase GPX4 (Homo sapiens) (P36969 whole entry, looked up): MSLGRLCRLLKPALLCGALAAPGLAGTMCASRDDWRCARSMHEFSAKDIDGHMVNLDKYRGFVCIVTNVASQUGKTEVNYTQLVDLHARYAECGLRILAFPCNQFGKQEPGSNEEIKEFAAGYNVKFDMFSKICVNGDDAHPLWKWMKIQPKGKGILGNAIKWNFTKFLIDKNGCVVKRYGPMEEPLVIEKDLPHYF
Summary of the method: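 GR-coupled assay: recombinant GPX4 preincubated 30 min with compound at room temperature; final 200 nM GPX4, 1 mM GSH, 0.5 mM cumene hydroperoxide, 0.5 mM NADPH, 100 nM GR, 0.01% BSA, pH 7.5 Tris. NADPH fluorescence (340/450 nm) read at 0 and 15 min.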

[8] = qHTS drug screen for cell cycle checkpoint inhibitors in PARPi-resistant BRCA-mutant ovarian cancer cell lines. (AID 1963452; calls by dose curve); conditions: PEO1/OlaR viability, CellTiter-Glo luminescence, 96 h, stronger effect = lower value
Summary of the method: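 PEO1, PEO4 and PEO1/OlaR ovarian cancer cells, 600 per well, exposed 96 h at 37C to a dilution series. Viability read by CellTiter-Glo luminescence, normalized to DMSO and empty wells; activity summarized as Z-AUC.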

[9] = target: Calcium and integrin-binding protein 1 (Homo sapiens) (UniProt Q99828); test: Primary qHTS for Identification of Calcium Integrin Binding Protein 1 (CIB1) Competitor (AID 1508620);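 further: GST tagged CIB1 binding a fluorescein labelled alphaIIb integrin peptide tracer; top concentration of the series differs between compounds; on the % scale 0 is the no-effect control and ±100 the full control effect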
Chain of Calcium and integrin-binding protein 1 (Homo sapiens) (Q99828 whole entry, looked up): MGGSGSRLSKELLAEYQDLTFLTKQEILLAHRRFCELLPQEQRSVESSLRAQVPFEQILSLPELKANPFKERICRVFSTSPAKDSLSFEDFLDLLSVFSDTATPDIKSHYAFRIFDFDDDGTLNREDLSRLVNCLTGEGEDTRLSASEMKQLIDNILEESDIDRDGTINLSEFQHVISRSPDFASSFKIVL
Summary of the method: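 Fluorescence polarization competition: GST-tagged CIB1 (1 uM final) preincubated with compound 15 min at room temperature, then FITC-labelled alphaIIb peptide (100 nM final) added. After 15 min at room temperature, polarization read at Ex 480/Em 540.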

[10] = target: Cytochrome P450 3A4 (Homo sapiens) (UniProt P08684); test: qHTS Assay for Inhibitors and Substrates of Cytochrome P450 3A4 (AID 884); further: potency means the concentration at half of the fitted maximal effect; nearly all actives have a fitted effect of over 50% in size
Chain of Cytochrome P450 3A4 (Homo sapiens) (P08684 whole entry, looked up): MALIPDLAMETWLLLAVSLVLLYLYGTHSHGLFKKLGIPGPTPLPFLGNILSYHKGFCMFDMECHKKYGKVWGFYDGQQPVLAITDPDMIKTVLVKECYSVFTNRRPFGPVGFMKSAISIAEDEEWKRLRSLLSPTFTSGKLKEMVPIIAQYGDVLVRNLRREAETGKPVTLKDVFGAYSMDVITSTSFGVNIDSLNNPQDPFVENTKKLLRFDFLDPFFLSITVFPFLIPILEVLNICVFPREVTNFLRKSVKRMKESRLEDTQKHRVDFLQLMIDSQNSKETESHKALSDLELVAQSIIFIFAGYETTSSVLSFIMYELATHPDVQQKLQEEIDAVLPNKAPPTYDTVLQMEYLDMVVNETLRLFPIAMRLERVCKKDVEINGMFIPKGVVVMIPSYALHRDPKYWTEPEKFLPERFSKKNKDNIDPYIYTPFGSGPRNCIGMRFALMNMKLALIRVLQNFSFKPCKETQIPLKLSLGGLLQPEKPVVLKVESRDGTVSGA
Summary of the method: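 20 nM human CYP3A4 with 25 uM Luciferin-PPXE (at KM) in 200 mM KPO4, preincubated 10 min with compound; NADPH regeneration started a 60 min RT reaction. Luciferin detected by luminescence, normalized to 57 uM ketoconazole as full inhibition.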

[11] = target: Cytochrome P450 3A4 (Homo sapiens) (UniProt P08684); test: qHTS Assay for Activators of Cytochrome P450 3A4 (AID 885); further: nearly all actives have a fitted effect of over 65% in size
Summary of the method: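 Steps: enzyme/substrate mix dispensed; compound added, 10 min RT; NADPH regeneration solution added, 60 min RT; luciferin detection buffer stops reaction; 20 min later luminescence measured.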

[12] = Confirmation and Secondary Assay for Modulators of Hemoglobin Beta Chain Splicing at IVS2 654 locus (AID 910);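 further: HeLa cells stably carrying EGFP split by mutant beta-globin IVS2-654 intron; % of control where 0% means no effect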
Summary of the method: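 HeLa cells stably expressing EGFP interrupted by β-globin IVS2-654 intron, seeded overnight in Opti-MEM/2% FCS, then treated 2 days at 37 °C. Restored splicing read as total peak GFP intensity per well by laser scanning cytometry (488 nm excitation, 500–520 nm emission); 500 nM antisense PNA as control.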

[13] = Confirmation and Secondary Assay for Modulators of Hemoglobin Beta Chain Splicing at IVS2 705 locus (AID 930);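 further: HeLa cells stably expressing the EGFP-705 splicing reporter; GFP fluorescence per well restored by corrected splicing of the IVS2-705 intron in EGFP; % of control where 0% means no effect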
Summary of the method: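 Read-out: total peak GFP fluorescence per well (488 nm excitation, 500-520 nm emission) by laser-scanning cytometry. Cells: HeLa EGFP-705 splicing reporter, 2 days compound exposure in Optimem/2% FCS.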

[14] = qHTS Assay for Lipid Storage Modulators (AID 1519; calls by dose curve; on activity change, negative = inhibition: on the % scale 0 is the no-effect control and ±100 the full control effect); conditions: Drosophila S3 cells, BODIPY lipid droplet/cell ratio, laser cytometry, cells loaded with oleic acid
Summary of the method: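 Cells seeded at 5,000 per well were treated with compounds over a concentration series and loaded with oleic acid (400 uM, as added). Lipid droplet fluorescence (488 nm excitation, 500-530 nm channel) was read by laser-scanning cytometry and normalized to 20 uM Triacsin C.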

[15] = target: Ubiquitin carboxyl-terminal hydrolase 1 (Homo sapiens) (UniProt O94782); test: Inhibitors of USP1/UAF1: Pilot qHTS (AID 504865);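 further: rhodamine fluorescence freed from ubiquitin-rhodamine substrate followed over time; top concentration of the series differs between compounds; on the % scale 0 is the no-effect control and ±100 the full control effect; nearly all actives have a fitted effect of over 35% in size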
Chain of Ubiquitin carboxyl-terminal hydrolase 1 (Homo sapiens) (O94782 whole entry, looked up): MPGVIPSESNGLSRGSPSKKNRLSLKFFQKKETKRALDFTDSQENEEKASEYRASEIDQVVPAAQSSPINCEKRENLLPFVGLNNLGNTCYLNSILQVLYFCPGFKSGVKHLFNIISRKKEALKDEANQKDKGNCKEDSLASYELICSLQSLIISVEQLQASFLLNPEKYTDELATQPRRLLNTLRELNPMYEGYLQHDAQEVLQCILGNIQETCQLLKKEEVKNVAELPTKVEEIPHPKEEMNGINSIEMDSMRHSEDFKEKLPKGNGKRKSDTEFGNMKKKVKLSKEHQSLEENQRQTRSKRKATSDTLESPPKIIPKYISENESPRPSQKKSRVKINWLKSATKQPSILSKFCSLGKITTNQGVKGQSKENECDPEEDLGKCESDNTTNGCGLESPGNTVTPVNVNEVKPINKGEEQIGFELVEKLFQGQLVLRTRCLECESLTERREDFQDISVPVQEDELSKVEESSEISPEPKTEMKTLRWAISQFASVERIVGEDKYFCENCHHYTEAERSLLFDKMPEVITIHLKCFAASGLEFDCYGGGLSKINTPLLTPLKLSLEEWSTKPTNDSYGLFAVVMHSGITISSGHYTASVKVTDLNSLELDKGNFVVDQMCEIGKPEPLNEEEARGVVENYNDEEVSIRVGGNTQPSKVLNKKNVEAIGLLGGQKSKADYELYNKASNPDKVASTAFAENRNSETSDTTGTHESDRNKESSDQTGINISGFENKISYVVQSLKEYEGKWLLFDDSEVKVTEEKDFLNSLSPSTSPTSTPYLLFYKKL
Summary of the method: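 In 50mM HEPES pH 7.8 containing 0.5mM EDTA, 1mM TCEP, 0.1 mg/ml BSA and 0.01% Tween-20, 1nM USP1/UAF1 is exposed to compound for 15 min, then Ub-Rho (150nM final) is added and fluorescence is read over time.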

CC(C)C(N)C(=O)OCC(CO)OCn1cnc2c(=O)[nH]c(N)nc21 (stereo not given)
1.36: Z-AUC ([8]; measured here: PEO4 Z-AUC)
inactive: Potency [1] | Potency [2] | Potency [3] | Potency [4] | Potency [5] | Potency [6] | Potency [7] | Z-AUC [8] 0.614
1.06: Z-AUC ([8]; measured here: PEO1 parental Z-AUC)

Clc1ccc2ncc(-c3cccc(NC4CCNC4)n3)n2c1 (stereo not given)
inactive: outcome [9] | Potency [6]
active: Potency [1] 0.82 µM | Potency [2] 10.3 µM | Potency [4] 1.3 µM | Potency [5] 1.16 µM

[2H]C([2H])([2H])C(OC(=O)[C@H](C)N[P@](=O)(OC[C@H]1O[C@@H](n2ccc(=O)[nH]c2=O)[C@](C)(F)[C@@H]1O)Oc1ccccc1)C([2H])([2H])[2H]
inactive: Potency [1] | Potency [2] | Potency [4] | Potency [5]

COc1cc(OC)c2ccc(=O)oc2c1
inactive: Potency [11] | outcome [12] | outcome [13] | activity change, negative = inhibition ([14]; at 57.5 µM (top of the series)) 13.4% | Potency [15] | Potency [1] | Potency [2] | Potency [4] | Potency [5]
active: Potency [10] 31.6 µM | Potency [6] 25.5 µM
25.2%: max response ([14]; measured here: lipid channel max response)
9.58%: max response ([14]; measured here: cell count channel max response)

O=C(NCCO)c1cc(C(=O)NCCO)cc(C(=O)NCCO)c1
inactive: Potency [1] | Potency [2] | Potency [4] | Potency [5] | Potency [6]

O=C1/C(=C/c2ccc(O)c(O)c2)Oc2ccccc21
inactive: Potency [1] | Potency [2]
active: Potency [4] 1.84 µM | Potency [5] 2.06 µM

O=C1O[C@H](C(O)CO)C(=O)C1=O (stereo not given in full)
inactive: Potency [1] | Potency [2] | Potency [4] | Potency [5] | Potency [6]

Cc1cn(C2OC(CO)C(O)C2F)c(=O)[nH]c1=O (stereo not given)
inactive: Potency [1] | Potency [2] | Potency [4] | Potency [5]

C/C(=C1/C(=O)Nc2ccc(NC(N)=O)cc21)c1ccc[nH]1
inactive: Potency [6]
active: Potency [1] 4.61 µM | Potency [2] 4.61 µM | Potency [4] 1.64 µM | Potency [5] 1.84 µM

Cc1ccc(OCCSc2ncccn2)c(Br)c1
inactive: Potency [1] | Potency [2] | Potency [4] | Potency [5] | Potency [6]

CC1=CC(=O)C(C(C)C)=C/C1=N/OC(=O)c1ccccc1C
inactive: Potency [1] | Potency [2] | Potency [6]
active: Potency [4] 8.2 µM | Potency [5] 11.6 µM

CCOC(=O)c1cc2ccc(O)cc2oc1=O
inactive: Potency [1] | Potency [2] | Potency [4] | Potency [5]

Cc1cc(Nc2nn(-c3ccccc3)c(=O)c3ccccc23)n[nH]1
inactive: Potency [6]
active: Potency [1] 6.51 µM | Potency [2] 11.6 µM | Potency [4] 1.16 µM | Potency [5] 1.03 µM
